Assay outcomes from PubChem BioAssay.
C diff HTS – C. difficile growth inhibition. Clostridium difficile clinical isolate growth, OD600, 24 h; active compounds read low. hit rate 0.25% among 86,000. growth activity, negative = inhibition, % at 16 µg/mL (by protocol);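 active = mean growth activity at or below -80% and every replicate also at or below -80%; inconclusive = mean at or below -80% but some replicate above -80%; inactive = mean growth activity above -80%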;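 also: 0% = DMSO wells and -100% = levofloxacin 16 µg/mL wells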
T cruzi growth-1 – blocks T. cruzi growth in NIH3T3 culture | AID 624255 | hit rate 5.9% among 77,000 | T. cruzi beta-gal in NIH3T3, GalScreen luminescence, 90 h | inhibition, % at 8.34 µM;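 active = mean inhibition above about 93%, with at least 55% of replicates each passing it, limit read from the data, passing the limit was not always enough; inconclusive = only one of those two conditions holds; inactive = neither condition holds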
T cruzi growth-2 – blocks T. cruzi growth in NIH3T3 host cells. shares compounds with T cruzi growth-1. T. cruzi beta-gal in NIH3T3, GalScreen luminescence, 90 h. inhibition, % at 8.35 µM. hit rate 72% among 5,600;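 active = mean replicate inhibition above about 95% and at least 55% of replicates individually reaching it, limit read from the data; inconclusive = only one of the two criteria is met; inactive = neither criterion is met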
T cruzi growth-3 – inhibitors of T. cruzi proliferation | shares compounds with T cruzi growth-1 | T. cruzi beta-gal in NIH3T3, GalScreen luminescence, 90 h | inhibition, % at 2.09 µM | hit rate 21% among 5,600;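 active = mean inhibition above about 95%, with at least 55% of replicates also reaching it, limit read from the data; inconclusive = meets just one of the two conditions; inactive = meets neither condition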;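 also: plate controls were neutral control median for no effect and positive control median for full effect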
NIH3T3 tox – NIH/3T3 (mouse) viability loss; NIH/3T3 viability, CellTiter-Glo ATP luminescence, 90 h; cytotoxicity (signal decrease), % at 8.35 µM; hit rate 14% among 5,600; AID 651742; shares compounds with T cruzi growth-1;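 active = mean signal decrease across replicates above about 35% based on untreated-well scatter, with enough replicates individually passing, limit read from the data; inconclusive = no rule stated though some were filed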;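 also: 0% = median of neutral control wells and 100% = median of positive control wells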
NIH3T3 tox 2 – NIH/3T3 (mouse) viability loss; shares compounds with T cruzi growth-1; NIH/3T3 viability, CellTiter-Glo ATP luminescence, 90 h; inhibition, % at 24.9 µM; hit rate 56% among 5,600; AID 651744;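 active = mean loss of cell viability signal at or above a set limit, and enough replicates individually reaching it; inconclusive = meets only the mean limit or only the replicate share; inactive = meets neither condition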;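 also: 0% = median of neutral control wells and 100% = median of positive control wells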
An asterisk follows results filed as active; u = inconclusive; x = not tested or not shown. Many of the other results were omitted from the sample, so hits are more common in it than they were.

SMILES | C diff HTS | T cruzi growth-1 | T cruzi growth-2 | T cruzi growth-3 | NIH3T3 tox | NIH3T3 tox 2
CCN1[C@@H]2c3ccc(C4=CCCCC4)c(=O)n3C[C@@H]2[C@@H](CO)[C@@H]1C(=O)NC1Cc2ccccc2C1 | 17.2 | 105.2* | 105.8* | 25.5 | 17.6 | 41.3*
C[C@H]1CN([C@@H](C)CO)S(=O)(=O)c2ccc(C#CC(C)(C)O)cc2O[C@H]1CN(C)C(=O)C1CC1 | x | -15.2 | x | x | x | x
Cc1noc(C)c1NC(=O)Nc1ccc2c(c1)CC(=O)N([C@@H](C)CO)C[C@H](C)[C@H](CN(C)S(=O)(=O)c1ccc(Cl)cc1)O2 | -6.5 | 11.9 | x | x | x | x
C[C@@H]1CN([C@H](C)CO)S(=O)(=O)c2ccc(C#Cc3ccccc3F)cc2O[C@H]1CN(C)C(=O)c1ccc2c(c1)OCO2 | -3.7 | 125.0* | 99.9* | 106.4* | 29.9 | 90.9*
Cc1ccc(S(=O)(=O)Nc2ccc3c(c2)CC(=O)N([C@@H](C)CO)C[C@@H](C)[C@@H](CN(C)Cc2ccc(Oc4ccccc4)cc2)O3)cc1 | 21.3 | -11.4 | x | x | x | x
CCNC(=O)C[C@@H]1CC[C@H]2[C@H](COc3ccc(NC(=O)c4ccc5c(c4)OCO5)cc3C(=O)N2C)O1 | -2.9 | 9.9 | x | x | x | x
Cc1noc(C)c1S(=O)(=O)Nc1ccc2c(c1)C(=O)N([C@H](C)CO)C[C@H](C)[C@H](CN(C)C(=O)Nc1ccc(F)cc1)OCCCC[C@H](C)O2 | 3.8 | 8.9 | x | x | x | x
CCC(=O)N1CC2(C1)[C@H](c1ccccc1)[C@@H](CO)N2S(=O)(=O)Cc1ccccc1 | 5.5 | x | x | x | x | x
Cc1noc(C)c1S(=O)(=O)Nc1cccc2c1O[C@@H](CN(C)C(=O)Nc1cccc3ccccc13)[C@@H](C)CN([C@H](C)CO)C2=O | 1.8 | x | x | x | x | x
C[C@H](CO)N1C[C@H](C)[C@@H](CN(C)C(=O)c2cc(Cl)cc(Cl)c2)OCc2ccccc2-c2ccccc2C1=O | -4.3 | x | x | x | x | x
OC[C@@H]1[C@@H](c2ccc(-c3ccccc3F)cc2)[C@H]2CN(Cc3ccncc3)CCCCN12 | -4.0 | 103.8* | 83.1 | 48.4 | 29.4 | 81.5*
COc1ccc(S(=O)(=O)N(C)C[C@@H]2Oc3cc(C#CC4CCCC4)ccc3S(=O)(=O)N([C@@H](C)CO)C[C@@H]2C)cc1 | 7.1 | 66.8 | x | x | x | x
C[C@@H]1CN([C@@H](C)CO)C(=O)Cc2cc(NS(=O)(=O)c3ccc(Cl)cc3)ccc2O[C@@H]1CN(C)Cc1ccccc1 | 2.5 | 71.5 | x | x | x | x
O=C(Nc1ccc(-c2ccccc2)cc1)[C@@H]1[C@@H](CO)[C@@H]2Cn3c(cccc3=O)[C@@H]2N1CC1CCCCC1 | 1.5 | u | u | 105.3* | -9.1 | 104.3*
COCC(=O)Nc1ccc2c(c1)[C@H]1C[C@H](CC(=O)NCCc3ccccc3)O[C@@H](CO)[C@H]1O2 | -0.5 | -33.6 | x | x | x | x
CC(C)CC#Cc1ccc2c(c1)O[C@@H](CN(C)Cc1ccccn1)[C@H](C)CN([C@@H](C)CO)S2(=O)=O | -0.4 | 131.0* | 109.2* | 91.2 | 13.5 | 103.4*
O=C(c1ccc(F)cc1)N1CCCCN2[C@@H](CO)[C@@H](c3ccc(-c4ccc(F)cc4)cc3)[C@@H]2C1 | 15.5 | 51.0 | x | x | x | x
CCCN1[C@@H]2c3ccc(C4=CCCC4)c(=O)n3C[C@H]1[C@H](CO)[C@H]2C(=O)NCCOC | -2.9 | 25.8 | x | x | x | x
CN1c2ccc(C3=CCCCC3)cc2[C@H]2[C@H](CCN2C(=O)C2CCC2)[C@@H]1CO | -2.3 | x | x | x | x | x
C[C@H](CO)N1C[C@H](C)[C@H](CN(C)S(=O)(=O)c2cccc(F)c2)Oc2cc(Br)ccc2S1(=O)=O | 18.9 | 116.7* | 105.6* | 66.3 | 3.9 | 48.5*
C[C@@H]1CCCCO[C@@H](CN(C)C(=O)C2CCCCC2)[C@H](C)CN([C@H](C)CO)C(=O)c2cc(NC(=O)Nc3ccc(F)cc3)ccc2O1 | -1.8 | 90.3 | x | x | x | x
C[C@H](CO)N1C[C@H](C)[C@H](CN(C)CC2CCCCC2)OCCCC[C@H](C)Oc2ccc(NC(=O)Nc3ccc(F)cc3)cc2C1=O | -9.5 | 115.5* | 88.6 | 101.6* | 117.7* | 102.3*
C[C@H]1CCCCO[C@@H](CN(C)S(=O)(=O)c2ccc(Cl)cc2)[C@@H](C)CN([C@@H](C)CO)C(=O)c2cc(NS(=O)(=O)c3ccc(Cl)cc3)ccc2O1 | -0.4 | 94.5 | x | x | x | x
Cc1noc(C)c1NC(=O)Nc1ccc2c(c1)C(=O)N([C@@H](C)CO)C[C@H](C)[C@H](CN(C)S(=O)(=O)c1ccc(Cl)cc1)OCCCC[C@@H](C)O2 | -10.8 | 79.1 | x | x | x | x
OC[C@@H]1[C@H](c2ccc(-c3ccccc3F)cc2)[C@@H]2CN(Cc3cccnc3)CCCCN12 | 1.9 | 89.2 | x | x | x | x
SMILES | C diff HTS | T cruzi growth-1 | T cruzi growth-2 | T cruzi growth-3 | NIH3T3 tox | NIH3T3 tox 2
C[C@@H]1CCCCO[C@H](CN(C)S(C)(=O)=O)[C@@H](C)CN([C@@H](C)CO)C(=O)c2cc(NS(=O)(=O)c3ccc(F)cc3)ccc2O1 | -3.1 | -34.4 | x | x | x | x
C[C@@H]1CN([C@H](C)CO)C(=O)c2cc(NC(=O)CCCN(C)C)ccc2O[C@H]1CN(C)S(=O)(=O)c1cn(C)cn1 | 1.0 | 27.7 | x | x | x | x
COCC(=O)N(C)C[C@H]1Oc2ncc(C#Cc3ccccc3)cc2C(=O)N([C@@H](C)CO)C[C@@H]1C | -6.3 | -76.9 | x | x | x | x
C[C@@H]1CN([C@H](C)CO)C(=O)c2cc(NC(=O)Nc3ccccc3)ccc2O[C@@H](C)CCCCO[C@H]1CN(C)S(=O)(=O)c1ccccc1 | x | 31.5 | x | x | x | x
C[C@@H]1CN([C@@H](C)CO)C(=O)c2cc(C#CC3CCCCC3)cnc2O[C@@H]1CN(C)Cc1ccncc1 | x | 11.7 | x | x | x | x
CCS(=O)(=O)N1CCCCN2[C@H](CO)[C@H](c3ccc(-c4cccc(C#N)c4)cc3)[C@@H]2C1 | -3.6 | 91.5 | x | x | x | x
C[C@@H]1CCCCO[C@@H](CN(C)Cc2ccccc2)[C@@H](C)CN([C@@H](C)CO)C(=O)c2cc(NS(=O)(=O)c3ccc(Cl)cc3)ccc2O1 | 11.1 | u | 95.2* | 108.5* | 5.5 | 104.1*
COc1ccccc1S(=O)(=O)N(C)C[C@H]1Oc2ncc(-c3ccc(C)cc3)cc2C(=O)N([C@H](C)CO)C[C@@H]1C | 18.4 | 98.7* | 99.3* | 70.9 | 63.8* | 36.9*
C[C@H]1CCCCO[C@H](CN(C)S(=O)(=O)c2ccccc2)[C@@H](C)CN([C@@H](C)CO)C(=O)c2cc(NC(=O)Nc3ccc(F)cc3)ccc2O1 | 1.5 | 106.4* | 110.0* | 62.0 | 11.2 | 0.7
CS(=O)(=O)N1[C@H](C#N)[C@@H](c2ccc(C#CC3CC3)cc2)[C@@H]1CO | -3.3 | 106.6* | 100.2* | 45.7 | 12.5 | -1.3
CN(C)C(=O)c1ccc(-c2ccc([C@@H]3[C@H]4CN(C(=O)C5CC5)CCCCN4[C@H]3CO)cc2)cc1 | 3.3 | 26.4 | x | x | x | x
CCCNC(=O)N(C)C[C@@H]1Oc2ncc(-c3cccc(C#N)c3)cc2C(=O)N([C@H](C)CO)C[C@H]1C | 3.9 | x | x | x | x | x
COc1ccc(S(=O)(=O)N(C)C[C@H]2OCCCC[C@H](C)Oc3ccc(NS(=O)(=O)c4ccc(F)cc4)cc3C(=O)N([C@H](C)CO)C[C@H]2C)cc1 | 5.3 | 68.6 | x | x | x | x
C[C@H](CO)N1C[C@H](C)[C@@H](CN(C)C(=O)C2CCCCC2)OCCCC[C@H](C)Oc2ccc(NS(C)(=O)=O)cc2C1=O | 1.5 | 52.3 | x | x | x | x
C[C@@H]1CCCCO[C@@H](CN(C)Cc2ccncc2)[C@H](C)CN([C@H](C)CO)C(=O)c2cc(NS(=O)(=O)c3ccc(Cl)cc3)ccc2O1 | -11.9 | u | 95.5* | 55.2 | -7.4 | -7.4
CCC(=O)N(C)C[C@H]1Oc2cc(C#CCC(C)C)ccc2S(=O)(=O)N([C@@H](C)CO)C[C@@H]1C | -14.3 | 86.7 | x | x | x | x
OC[C@@H]1[C@@H](c2ccc(C#CC3CC3)cc2)[C@@H]2CN(CCC(F)(F)F)CCCCN12 | 2.7 | 83.0 | x | x | x | x
